Values joined by “and” are separate entries in the source; they are usually repeats but may differ in a detail not shown here. Equal entries are not always repeated. The panel holds about 83,000 compounds, 20% with a hit somewhere; the sample as a whole holds those more often.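 The endpoint reported here, percent growth, reads 100 for growth as untreated, 0 for no net growth and -100 for all cells dead.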
What was measured:
Test in all cases: NCI-60 one-dose screen, 48 h (100 = growth as untreated, 0 = no growth, -100 = all killed); active means growth percent below 10; inactive means the rest
[1] = tested on: SK-MEL-2 melanoma
[2] = tested on: EKVX NSCLC
[3] = tested on: SN12C renal
[4] = tested on: UO-31 renal
[5] = tested on: TK-10 renal
[6] = tested on: ACHN renal
[7] = tested on: CAKI-1 renal
[8] = tested on: A498 renal; conditions: 10 µM unless noted
[9] = tested on: CCRF-CEM leukemia
[10] = tested on: MOLT-4 leukemia
[11] = tested on: SR leukemia
[12] = tested on: RPMI-8226 leukemia; conditions: 10 µM unless noted
[13] = tested on: OVCAR-8 ovarian
[14] = tested on: OVCAR-5 ovarian
[15] = tested on: OVCAR-4 ovarian
[16] = tested on: SK-OV-3 ovarian; conditions: 10 µM unless noted
[17] = tested on: IGROV1 ovarian
[18] = tested on: OVCAR-3 ovarian
[19] = tested on: HS 578T breast
[20] = tested on: NCI/ADR-RES ovarian

Measured: growth

COc1ccc(Cl)cc1C(=O)NCCc1ccc(S(=O)(=O)NC(=O)NC2CCCCC2)cc1
inactive: [1]; 10 µM 113% | [1]; 100 µM 75.8% | [2]; 10 µM 95.5% and 99.6% | [2]; 100 µM 58.6% | [3]; 10 µM 91.4% and 93.8% | [3]; 100 µM 71.4% | [4]; 10 µM 96.2% and 79.1% | [4]; 100 µM 40.6% | [5]; 10 µM 115% and 99.1% | [5]; 100 µM 92.1% | [6]; 10 µM 96.9% and 101% | [6]; 100 µM 54.8% | [7]; 10 µM 94.5% and 94.3% | [7]; 100 µM 56.7% | [8] 73.2% | [9]; 10 µM 86.3% and 95.1% | [9]; 100 µM 64.1% | [10]; 10 µM 113% and 98.6% | [10]; 100 µM 60.6% | [11]; 10 µM 105% and 90% | [11]; 100 µM 61.3% | [12] 104% and 99.5% | [13]; 10 µM 99.8% and 100% | [13]; 100 µM 67.3% | [14]; 10 µM 111% and 112% | [14]; 100 µM 101% | [15]; 10 µM 117% and 103% | [15]; 100 µM 58.7% | [16] 103% and 96.1% | [17]; 10 µM 119% and 99.4% | [17]; 100 µM 69.2% | [18]; 10 µM 112% and 121% | [18]; 100 µM 66.1% | [19]; 10 µM 94.7% and 110% | [19]; 100 µM 54.8% | [20]; 10 µM 103% and 107% | [20]; 100 µM 76.6%

CC(=O)Oc1cc(C(=O)O)cc(OC(C)=O)c1OC(C)=O
inactive: [1]; 10 µM unless noted 119% and 107% | [2]; 10 µM unless noted 84.3% and 105% | [3]; 10 µM unless noted 93.9% and 99.7% | [4]; 10 µM unless noted 96.7% and 98.2% | [5]; 10 µM unless noted 115% and 102% | [6]; 10 µM unless noted 112% and 98.3% | [7]; 10 µM unless noted 99.5% and 95.5% | [8] 73.8% | [9]; 10 µM unless noted 101% and 104% | [10]; 10 µM unless noted 116% and 94.1% | [11]; 10 µM unless noted 117% and 101% | [12] 96.7% and 102% | [13]; 10 µM unless noted 103% and 99.9% | [14]; 10 µM unless noted 117% and 94.9% | [15]; 10 µM unless noted 109% and 97% | [16] 94.1% and 102% | [17]; 10 µM unless noted 130% and 95.8% | [18]; 10 µM unless noted 105% | [19]; 10 µM unless noted 99.5% and 112% | [20]; 10 µM unless noted 103% and 96.7%

O=c1c2ccccc2nc2n1Cc1nc3ccccc3c(=O)n1C2
inactive: [1]; 10 µM unless noted 103% and 119% | [2]; 10 µM unless noted 90.9% and 104% | [3]; 10 µM unless noted 96.9% and 102% | [4]; 10 µM unless noted 81.2% and 92.6% | [5]; 10 µM unless noted 107% and 102% | [6]; 10 µM unless noted 95.6% and 102% | [7]; 10 µM unless noted 93.5% | [8] 93.9% and 103% | [9]; 10 µM unless noted 96.2% and 112% | [10]; 10 µM unless noted 99.4% and 30.7% | [11]; 10 µM unless noted 85.9% | [12] 93% and 102% | [13]; 10 µM unless noted 112% and 110% | [14]; 10 µM unless noted 101% and 102% | [15]; 10 µM unless noted 95.2% and 108% | [16] 112% and 110% | [17]; 10 µM unless noted 88% and 106% | [18]; 10 µM unless noted 92.6% and 112% | [19]; 10 µM unless noted 91.7% and 114% | [20]; 10 µM unless noted 102% and 105%

Cc1cc(O)c2c(c1)C(=O)c1cc(O)cc(O)c1C2=O
inactive: [1]; 10 µM unless noted 94.9% and 85.1% | [2]; 10 µM unless noted 68% and 77.3% | [3]; 10 µM unless noted 86.1% and 91.1% | [4]; 10 µM unless noted 76.6% and 71.2% | [5]; 10 µM unless noted 104% and 95.4% | [6]; 10 µM unless noted 87.8% and 88.8% | [7]; 10 µM unless noted 72.2% and 95.2% | [8] 82.7% and 75.8% | [9]; 10 µM unless noted 82.5% and 80% | [10]; 10 µM unless noted 101% and 85.9% | [11]; 10 µM unless noted 108% and 86% | [12] 75.8% and 74.3% | [13]; 10 µM unless noted 92.7% | [14]; 10 µM unless noted 68% and 95.6% | [15]; 10 µM unless noted 55% and 68.5% | [16] 102% and 84.8% | [17]; 10 µM unless noted 65.9% and 101% | [18]; 10 µM unless noted 84.1% and 95.9% | [19]; 10 µM unless noted 89.7% and 88.9% | [20]; 10 µM unless noted 91.6% and 101%
